Test results: PubChem BioAssay AID1159580 (chemical genetic matrix, 2015)
Where “and” joins values, the source holds several entries; their conditions need not be identical. Equal entries are not always repeated. The campaign covered roughly 5,500 compounds. About 2,000 (36%) were called active. About 18% were inconclusive and are not listed. Cut-off read from the data, not from the text of the source: active = normalized growth mostly below about 0.91 (no sharp cut-off); inconclusive = no clear call, values can overlap the other calls; inactive = mostly above about 0.92. Some of the results follow.

Test: chemical genetic growth profiling, strain panel (AID 1159580);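 note: tested at 20 µM; growth read once vehicle control cultures reached saturation at 30 °C; 1 = growth at the plate median or of vehicle wells; lower values mean less growth of the strain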
Conditions: S. cerevisiae deletion strains, growth OD

Measured: normalized growth

C[C@]12CCC(=O)C=C1C=CC1C2CC[C@@]2(C)C1CC[C@@]2(O)CCC(=O)O (stereo partly specified)
inactive: locus YAL013W, strain DEP1, stronger effect = lower value 1 | locus YAL021C, strain ccr4, stronger effect = lower value 1.02 | locus YAL026C, strain drs2, stronger effect = lower value 1.01 | locus YAL030W, strain snc1, stronger effect = lower value 1.02 | locus YBL061C, strain skt5, stronger effect = lower value 1.03 | locus YBR009C, strain hhf1, stronger effect = lower value 0.997 | locus YBR021W, strain FUR4, stronger effect = lower value 0.985 | locus YBR023C, strain chs3, stronger effect = lower value 1.02 | locus YBR171W, strain sec66, stronger effect = lower value 1.03 | locus YBR229C, strain ROT2, stronger effect = lower value 0.991 | locus YBR231C, strain swc5, stronger effect = lower value 1.01 | locus YBR279W, strain paf1, stronger effect = lower value 1.03 | locus YCL011C, strain gbp2, stronger effect = lower value 1.03 | locus YCL016C, strain dcc1, stronger effect = lower value 1.01 | locus YCL029C, strain bik1, stronger effect = lower value 0.963 | locus YCL069W, strain vba3, stronger effect = lower value 1.04 | locus YCR088W, strain abp1, stronger effect = lower value 1.03 | locus YDL005C, strain med2, stronger effect = lower value 1.03 | locus YDL035C, strain GPR1, stronger effect = lower value 1.02 | locus YDL040C, strain nat1, stronger effect = lower value 1.04 | locus YDL074C, strain BRE1, stronger effect = lower value 0.969 | locus YDL101C, strain DUN1, stronger effect = lower value 0.982 | locus YDL134C, strain PPH21, stronger effect = lower value 0.99 | locus YDL185W, strain tfp1, stronger effect = lower value 0.982 | locus YDL192W, strain arf1, stronger effect = lower value 0.997 | locus YDR001C, strain nth1, stronger effect = lower value 1.01 | locus YDR069C, strain doa4, stronger effect = lower value 1.01 | locus YDR101C, strain arx1, stronger effect = lower value 0.98 | locus YDR137W, strain rgp1, stronger effect = lower value 0.986 | locus YDR150W, strain NUM1, stronger effect = lower value 1 | locus YDR159W, strain sac3, stronger effect = lower value 0.982 | locus YDR162C, strain NBP2, stronger effect = lower value 1 | locus YDR195W, strain ref2 1.02 | locus YDR297W, strain sur2, stronger effect = lower value 1.02 | locus YDR318W, strain mcm21, stronger effect = lower value 0.986 | locus YDR334W, strain swr1, stronger effect = lower value 1.04 | locus YDR335W, strain msn5, stronger effect = lower value 1.03 | locus YDR388W, stronger effect = lower value 0.988 | locus YDR392W, strain spt3, stronger effect = lower value 0.978 | locus YDR502C, strain sam2, stronger effect = lower value 0.989 | locus YEL003W, strain gim4, stronger effect = lower value 1.02 | locus YEL037C, strain rad23, stronger effect = lower value 1.04 | locus YEL061C, strain CIN8 (second series), stronger effect = lower value 1.02 | locus YEL061C, strain CIN8, stronger effect = lower value 0.999 | locus YER015W, strain faa2, stronger effect = lower value 1.04 | locus YER016W, strain bim1, stronger effect = lower value 1 | locus YER110C, stronger effect = lower value 0.986 | locus YER111C, strain swi4, stronger effect = lower value 1.03 | locus YER155C, strain BEM2 (second series), stronger effect = lower value 1.02 | locus YER155C, strain BEM2, stronger effect = lower value 0.986 | locus YER167W, strain BCK2, stronger effect = lower value 1.01 | locus YFR010W, strain ubp6, stronger effect = lower value 1.04 | locus YGL078C, strain dbp3, stronger effect = lower value 0.983 | locus YGL086W, strain mad1, stronger effect = lower value 1 | locus YGL167C, strain pmr1, stronger effect = lower value 1.02 | locus YGL173C, strain kem1, stronger effect = lower value 1.01 | locus YGL227W, strain vid30, stronger effect = lower value 1.01 | locus YGL240W, strain doc1, stronger effect = lower value 0.968 | locus YGL248W, strain PDE1, stronger effect = lower value 0.994 | locus YGL253W, strain hxk2, stronger effect = lower value 1.03 | locus YGR078C, strain PAC10, stronger effect = lower value 0.987 | locus YGR135W, strain pre9, stronger effect = lower value 0.988 | locus YGR229C, strain SMI1, stronger effect = lower value 1.03 | locus YGR252W, strain gcn5, stronger effect = lower value 1.07 | locus YHR013C, strain ard1, stronger effect = lower value 1.02 | locus YHR027C, strain rpn1, stronger effect = lower value 1.02 | locus YHR030C, strain SLT2, stronger effect = lower value 0.996 and 1.06 | locus YHR079C, strain IRE1 (second series), stronger effect = lower value 0.991 | locus YHR079C, strain IRE1, stronger effect = lower value 1.08 | locus YHR094C, strain hxt1, stronger effect = lower value 0.993 | locus YHR129C, strain ARP1, stronger effect = lower value 0.986 | locus YHR142W, strain chs7, stronger effect = lower value 1.05 | locus YHR200W, strain rpn10, stronger effect = lower value 0.984 | locus YIL066C, strain RNR3, stronger effect = lower value 0.982 | locus YIL073C, strain SPO22, stronger effect = lower value 0.975 | locus YIL125W, strain kgd1, stronger effect = lower value 1.01 | locus YIR030C, strain dcg1, stronger effect = lower value 0.991 | locus YJL092W, strain hpr5, stronger effect = lower value 1.03 | locus YJL095W, strain BCK1 (second series), stronger effect = lower value 1.03 | locus YJL095W, strain BCK1, stronger effect = lower value 0.956 and 1.05 | locus YJL115W, strain asf1, stronger effect = lower value 1.03 | locus YJL129C, strain trk1, stronger effect = lower value 1.06 | locus YJL134W, strain LCB3, stronger effect = lower value 0.997 | locus YJL154C, strain vps35, stronger effect = lower value 1.01 | locus YJL164C, strain tpk1, stronger effect = lower value 1.01 | locus YJL166W, strain qcr8, stronger effect = lower value 0.996 | locus YJL168C, strain set2, stronger effect = lower value 0.987 | locus YJL187C, strain SWE1 (second series), stronger effect = lower value 0.971 | locus YJL187C, strain SWE1, stronger effect = lower value 1.03 | locus YJR043C, strain POL32, stronger effect = lower value 0.974 | locus YJR066W, strain TOR1, stronger effect = lower value 0.976
